RecA splice inh: Mtb RecA intein splicing inhibitors, primary screen, biochemical, fluorescence, HTS. Protein RecA (Mycobacterium tuberculosis (strain ATCC 25618 / H37Rv)), P9WHJ3. cell-free RecA intein splicing. inhibition, % (test concentration not listed). 0.75% of 290,000 active. AID 2221, 2009; in the data active = inhibition above about 30%;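 note: 0% = vehicle wells and 100% = reference inhibitor control wells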
Target sequence (P9WHJ3 whole entry, looked up, canonical isoform): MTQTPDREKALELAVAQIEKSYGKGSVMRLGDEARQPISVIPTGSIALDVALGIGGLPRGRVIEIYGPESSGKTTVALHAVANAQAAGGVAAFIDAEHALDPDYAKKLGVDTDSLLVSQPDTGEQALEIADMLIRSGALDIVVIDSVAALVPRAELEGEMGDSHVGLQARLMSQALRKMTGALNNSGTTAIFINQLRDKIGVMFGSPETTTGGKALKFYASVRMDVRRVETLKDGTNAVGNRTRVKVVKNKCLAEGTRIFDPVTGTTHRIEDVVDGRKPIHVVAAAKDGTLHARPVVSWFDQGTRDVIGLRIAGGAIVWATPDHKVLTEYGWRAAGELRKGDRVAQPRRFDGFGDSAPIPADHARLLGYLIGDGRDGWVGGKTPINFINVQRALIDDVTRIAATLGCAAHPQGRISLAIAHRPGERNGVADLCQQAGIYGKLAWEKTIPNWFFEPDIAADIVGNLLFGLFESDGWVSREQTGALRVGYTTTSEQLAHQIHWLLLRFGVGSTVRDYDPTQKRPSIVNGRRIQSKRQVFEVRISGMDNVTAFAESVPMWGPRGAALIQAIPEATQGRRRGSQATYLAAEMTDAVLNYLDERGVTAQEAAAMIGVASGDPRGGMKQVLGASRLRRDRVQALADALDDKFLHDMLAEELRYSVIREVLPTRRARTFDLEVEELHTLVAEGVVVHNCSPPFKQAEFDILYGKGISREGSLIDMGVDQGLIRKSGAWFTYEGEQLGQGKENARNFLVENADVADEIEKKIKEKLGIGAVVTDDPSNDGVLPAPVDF
BJeLR viability: MLPCN primary cell-based screen for lethality selective to Ras in HRASV12 cells; BJeLR (HRASV12) viability, CellTiter-Glo ATP luminescence, 48 h; inhibition, % (concentration not given with the values); 0.17% of 300,000 active; AID 1554, 2009; in the data active = inhibition above about 50%
CCHF vOTU inh-1: CCHFV vOTU protease inhibitors, primary screen, biochemical, Pep-AMC substrate, fluorescence | 0.55% of 370,000 active | inhibition, % at 11.5 µM | Crimean-Congo hemorrhagic fever virus L polyprotein viral ovarian tumor (vOTU) protease …; note: 0% = vehicle wells with enzyme and 100% = no enzyme wells
Mtb betalactam: beta-lactam sensitization of Mtb H37Rv, H37Rv; M. tuberculosis H37Rv growth with meropenem, percent inhibition; inhibition, % at 25 µM; 0.27% of 330,000 active; call rule not given here;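 note: growth measured after seven days incubation then overnight dye step; 0% = bacteria only wells and 100% = bacteria with antibiotic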
Mtb BioA inh: M. tuberculosis BioA enzyme inhibitors, primary screen, biochemical, plate reader, single point, HTS | 7,8-diaminopelargonic acid synthase BioA (Mycobacterium tuberculosis) | purified M. tuberculosis BioA enzyme | inhibition, % at 9.99 µM | 0.096% of 360,000 active | AID 602481, 2012; in the data active = inhibition above about 40%
Yp Topo-I inh: Yersinia pestis topoisomerase I inhibitors, primary screen, biochemical, cleavage product accumulation, plate reader, single point; DNA topoisomerase I (Yersinia pestis CO92); Y. pestis Topo-I cleavage product accumulation; activity, % at 10 µM; 0.064% of 360,000 active; AID 504884, 2011; in the data active = activity above about 50%, passing the limit was not always enough
CCHF vOTU inh-2: CCHFV vOTU protease inhibitors, confirmation, biochemical, Pep-AMC substrate, fluorescence | 17% of 1,900 active | shares compounds with CCHF vOTU inh-1 | Recombinant CCHFV vOTU | inhibition, % at 11.5 µM
An asterisk follows results filed as active. Rows were chosen to be rich in hits. Some 1.1% of all compounds tested hit in one or more screens of this group. Cut-off read from the data, not from the text of the source, unless noted: active = inhibition above about 30%; inactive = the rest.

How did CO[C@H]1CN(C)C(=O)c2ccc(NC(C)=O)cc2OC[C@@H](C)N(C(=O)C2CC2)C[C@H]1C do in these assays?
Mtb BioA inh: 4

Results for Cc1noc(C)c1NC(=O)Nc1ccc2c(c1)CC(=O)N([C@@H](C)CO)C[C@H](C)[C@@H](CN(C)S(C)(=O)=O)O2 ?
Mtb BioA inh: -1

How did O=C(COC(=O)c1ccc([N+](=O)[O-])s1)Nc1cccc(S(=O)(=O)NC2=NCCCCC2)c1 do in these assays?
RecA splice inh: -4; BJeLR viability: 7; CCHF vOTU inh-1: 58*; Mtb betalactam: -4; Yp Topo-I inh: 4; CCHF vOTU inh-2: 35*

What do the screens show for `C[C@@H]1CN(c2ccc(N3CCN(C(=O)OC(C)(C)C)C[C@H]3C)cc2C#N)C[C@H](C)O1`?
CCHF vOTU inh-1: 17

How did O=S(=O)(Nc1ccc(O)c2ncccc12)c1ccccc1F do in these assays?
CCHF vOTU inh-1: 62*; Mtb BioA inh: -2; Yp Topo-I inh: 1; CCHF vOTU inh-2: 19

How did CCn1c(=O)c(C(=O)CN(C)CC(=O)Nc2cccc(F)c2)c(N)n(Cc2ccccc2)c1=O do in these assays?
CCHF vOTU inh-1: 30*; Mtb betalactam: 6; Mtb BioA inh: 18; Yp Topo-I inh: 11; CCHF vOTU inh-2: -16

Results for CCN(CC(=O)NCc1cccs1)C(=O)CCCOc1ccccc1 ?
CCHF vOTU inh-1: 3; Mtb betalactam: 1; Mtb BioA inh: 1; Yp Topo-I inh: 5

What do the screens show for `CCC(=O)Nc1c(C)nn(-c2ccc(C)c(C)c2)c1C`?
RecA splice inh: -4; BJeLR viability: -11; CCHF vOTU inh-1: 1; Mtb betalactam: 4; Mtb BioA inh: -2; Yp Topo-I inh: -3

How did CCC(=O)N(C)C[C@@H]1[C@@H](c2ccc(C3=CCCCC3)cc2)[C@H](CO)N1C(C)=O do in these assays?
Mtb BioA inh: -5

How did COC1=C(Nc2ccc(C)cc2)C(=O)c2ccccc2C1=O do in these assays?
RecA splice inh: 5; BJeLR viability: -9; CCHF vOTU inh-1: 55*; Mtb betalactam: 7; Yp Topo-I inh: 3; CCHF vOTU inh-2: -9

How did COc1ccc(OC)c(S(=O)(=O)Oc2ccc(N)c3ccccc23)c1 do in these assays?
RecA splice inh: 17; BJeLR viability: 0; CCHF vOTU inh-1: 30*; Mtb betalactam: -14; Mtb BioA inh: 2; Yp Topo-I inh: 1; CCHF vOTU inh-2: -14

What do the screens show for `Cc1[nH]oc(=O)c1N=Nc1ccccc1`?
RecA splice inh: 4; BJeLR viability: 4; CCHF vOTU inh-1: 4; Mtb betalactam: -7; Yp Topo-I inh: -6

How did c1coc(-c2nc(-c3ccco3)c(-c3ccco3)nc2-c2ccco2)c1 do in these assays?
BJeLR viability: 11; CCHF vOTU inh-1: 35*; Mtb betalactam: -7; Mtb BioA inh: 0; Yp Topo-I inh: 5; CCHF vOTU inh-2: -14

What do the screens show for `Cc1ccc(C2(c3ccc(C)cc3)CC2C(=O)Nc2ccc([N+](=O)[O-])cc2O)cc1` (stereo unspecified)?
RecA splice inh: 16; BJeLR viability: 28; CCHF vOTU inh-1: 34*; Mtb betalactam: 98; Mtb BioA inh: -1; Yp Topo-I inh: -35; CCHF vOTU inh-2: -5

Results for C=CCCC[C@H]1OC(=O)[C@H](C)NC(=O)[C@H](C(C)C)NC(=O)[C@@H]2CCCN2C(=O)[C@H](Cc2ccccc2)OC(=O)[C@@H](C(C)C)N(C)C(=O)[C@H](C(C)C)NC(=O)C1(C)C ?
CCHF vOTU inh-1: 30*; CCHF vOTU inh-2: 6

How did Cc1ccc(C)c(-c2cc(C(=O)NNC(=S)NCC(C)C)c3ccccc3n2)c1 do in these assays?
RecA splice inh: -5; BJeLR viability: -1; CCHF vOTU inh-1: 34*; Mtb betalactam: 8; Yp Topo-I inh: -1; CCHF vOTU inh-2: -17

Results for COC(=O)Nc1ccc([N+](=O)[O-])cc1OC ?
RecA splice inh: -1; BJeLR viability: -4; CCHF vOTU inh-1: 9; Mtb betalactam: -2; Yp Topo-I inh: 2

What do the screens show for `CCNC(=O)Nc1ccc2c(c1)C(=O)N(C)[C@H]1CC[C@H](CC(=O)NCC3CC3)O[C@H]1CO2`?
Mtb BioA inh: 1

What do the screens show for `CC(C)N1CC2(CC(c3ccccc3F)=NO2)CN1C(=O)c1ccc(C(C)(C)C)cc1` (stereo unspecified)?
CCHF vOTU inh-1: 35*; Yp Topo-I inh: 6; CCHF vOTU inh-2: -4

How did COCC(=O)N1C[C@H](C)[C@H](OC)CN(C)C(=O)c2ccc(NC(=O)Nc3ccccc3)cc2OC[C@@H]1C do in these assays?
Mtb BioA inh: 2

What do the screens show for `CCC(=Nc1ccc(N)cc1)C1=C(O)C(C(=O)OC)C(C)(C)CC1=O` (stereo unspecified)?
RecA splice inh: -7; BJeLR viability: -13; CCHF vOTU inh-1: 105*; Mtb betalactam: 9; Mtb BioA inh: -1; Yp Topo-I inh: -9; CCHF vOTU inh-2: 5

How did CCCN1[C@H](C(=O)Nc2nccs2)[C@@H](CO)[C@@H]2Cn3c(ccc(-c4ccccc4OC)c3=O)[C@@H]21 do in these assays?
Mtb BioA inh: 1

How did COc1ccc(N(C)S(=O)(=O)c2cccc(C(=O)Nc3nc(C)c(C(C)=O)s3)c2)cc1 do in these assays?
CCHF vOTU inh-1: 35*; Mtb betalactam: -4; Mtb BioA inh: 2; Yp Topo-I inh: -5; CCHF vOTU inh-2: 0

What do the screens show for `COc1cc(/C=N/n2nnnc2N)ccc1OC(C)=O`?
RecA splice inh: -4; BJeLR viability: 11; CCHF vOTU inh-1: -7; Mtb betalactam: -1; Mtb BioA inh: 0; Yp Topo-I inh: 2

Results for Cc1ccc(-c2nnnn2-c2ccc(C)cc2)cc1 ?
RecA splice inh: 3; BJeLR viability: -7; CCHF vOTU inh-1: -1; Mtb betalactam: 1; Yp Topo-I inh: 6

What do the screens show for `CC(C)CCNC(=O)c1c(N)n(Cc2ccc3c(c2)OCO3)c2nc3ccccc3nc12`?
RecA splice inh: -4; BJeLR viability: -12; CCHF vOTU inh-1: 54*; Mtb betalactam: 32; Yp Topo-I inh: 8; CCHF vOTU inh-2: -14

Results for C[C@@H]1CN([C@H](C)CO)C(=O)c2cc(NC(=O)CCCN(C)C)ccc2O[C@@H]1CN(C)C ?
Mtb BioA inh: -3

What do the screens show for `COc1cc(COC(=O)Oc2ccc(CNC(C)=O)cc2OC)c([N+](=O)[O-])cc1OC`?
RecA splice inh: -4; BJeLR viability: 7; CCHF vOTU inh-1: 31*; Mtb betalactam: 4; Mtb BioA inh: 1; Yp Topo-I inh: 5; CCHF vOTU inh-2: -11
